Compound activity as filed in PubChem BioAssay.
TMEM16A inh: inhibitors of mouse TMEM16A calcium-activated chloride channel; Q8BHY3; HEK293 TMEM16A/YFP iodide influx fluorescence, ionomycin; normalized B-score (activity score, 25-100; higher = stronger inhibition) at 10 µM; 1.2% of 310,000 active; AID 588511;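 active means ratio plate-corrected score three or more library SD toward inhibition, starting fluorescence score within five deviations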;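 further: score derived from kinetic fluorescence span divided by baseline fluorescence per well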
NOD2 RIPK2 PPI: blocks binding of human NOD2 to RIPK2. CHO BLA complementation NOD2-RIPK2, CCF4 ratio. AID 624267. 0.38% of 360,000 active. inhibition, % at 4.98 µM; in the data active means inhibition above about 21%
Target sequence (O43353 whole entry, looked up): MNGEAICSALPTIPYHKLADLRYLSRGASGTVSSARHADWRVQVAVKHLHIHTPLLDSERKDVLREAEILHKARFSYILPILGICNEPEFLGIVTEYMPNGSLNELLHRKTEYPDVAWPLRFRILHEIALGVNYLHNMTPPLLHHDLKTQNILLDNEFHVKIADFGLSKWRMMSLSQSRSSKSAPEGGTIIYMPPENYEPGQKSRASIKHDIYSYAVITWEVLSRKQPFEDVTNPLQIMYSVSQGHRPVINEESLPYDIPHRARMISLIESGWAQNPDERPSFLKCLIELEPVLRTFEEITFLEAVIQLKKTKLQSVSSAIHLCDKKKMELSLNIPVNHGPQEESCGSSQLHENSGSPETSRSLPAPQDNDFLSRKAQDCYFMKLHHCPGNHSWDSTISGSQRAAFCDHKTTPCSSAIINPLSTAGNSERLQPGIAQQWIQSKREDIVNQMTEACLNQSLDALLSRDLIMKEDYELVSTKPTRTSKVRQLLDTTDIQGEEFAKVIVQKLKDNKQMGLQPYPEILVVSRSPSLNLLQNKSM
TLR9-MyD88 inh: inhibitors of human TLR9-MyD88 binding. Q9NR96+Q99836. CHO BLA complementation TLR9-MyD88, CCF4 FRET ratio. inhibition, % at 4.98 µM. 0.21% of 340,000 active. AID 504734;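 active means inhibition above the mean over all tested compounds plus 3 SD, cut at about 21% in these data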
TLR4 MyD88 comp: inhibitors of human TLR4-MyD88 binding | AID 861 | inhibition, % at 8.4 µM | HeLa CL3-4 TLR4/MyD88 BLA complementation, FRET ratio | 0.18% of 200,000 active | O00206+Q99836; in the data active means inhibition above about 25%
GRK2 aptamer HTS: human GRK2 inhibition via aptamer displacement; P25098; 0.59% of 330,000 active; inhibition of aptamer binding, % at 10 µM; bead flow cytometry, FAM-aptamer displacement from GRK2;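 active means inhibition of aptamer binding above 40%, roughly 3 SD of noise, on plates passing a quality check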;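 further: median bead fluorescence of bound FAM aptamer so fluorescent compounds give negative values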
ANO1 activ: activators or potentiators of mouse TMEM16A chloride channel; HEK293 TMEM16A/YFP-H148Q/I152L, iodide quench fluorescence; stronger effect = lower value; B-score at 10 µM; 0.3% of 340,000 active; AID 623877;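 active means fluorescence-ratio B-score plate-corrected deviation score at least 3 library SD below zero, with starting fluorescence score within 5 deviations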;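 further: channel opened by trigger with iodide after compound preincubation; score built on the fluorescence ratio of max minus min over baseline; more negative score means more quench and so TMEM16A activation or potentiation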
TLR4-MyD88 conf: TLR4-MyD88 interaction inhibition confirmed | 50% of 350 active | HeLa CL3-4 BLA complementation, CCF4 FRET ratio | shares compounds with TLR4 MyD88 comp | inhibition, % at 8.4 µM;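 active means mean inhibition across three repeat runs above about 25% carried over from the earlier screen, limit read from the data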
BLA inhibitor ct: inhibits beta-lactamase activity, counter-screen to TLR4-MyD88 binding inhibitors; shares compounds with TLR4 MyD88 comp; HeLa BLA reporter, CCF4 FRET ratio; inhibition, % at 8.4 µM; 63% of 350 active; AID 1237;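 active means mean inhibition over three repeats above about 26% taken from the earlier screen, limit read from the data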;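 further: HeLa cells stably expressing beta-lactamase reporter as counterscreen for TLR4-MyD88 inhibitors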
GRK2 inh confirm: confirmation of human GRK2 inhibitors displacing RNA aptamer. shares compounds with GRK2 aptamer HTS. aptamer displacement, % at 10 µM. bead-bound GRK2, FAM-aptamer displacement, flow cytometry. 4% of 2,000 active;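 active means aptamer displacement above 40%, near three times the noise of non-fluorescent compounds, on plates passing quality checks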;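 further: negative values mostly reflect intrinsic compound fluorescence rather than true enhancement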
Aptamer quench 1: quenches fluorescent RNA aptamer, GRK2 hit artifact; fluorescence change (kMESF span), kMESF (test concentration not listed); Fluorescent RNA aptamer beads, quenching, flow cytometry; stronger effect = higher value; 110 tested, under 10 active; shares compounds with GRK2 aptamer HTS; AID 504521;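 active means compounds whose bead fluorescence drops by more than 37 kMESF across the dose range, marking them as dye quenchers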
Aptamer quench SP: quenches fluorescent RNA aptamer, GRK2 hit artifact | AID 504580 | fluorescence response (% of DMSO), % at 10 µM | shares compounds with GRK2 aptamer HTS | 2,000 tested, under 10 active | Carboxyfluorescein RNA aptamer on beads, flow cytometry quenching; stronger effect = lower value;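 active means compounds that quench the bead-bound fluorescent RNA probe, cutting fluorescence to under half of the solvent control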;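 further: counterscreen run without GRK2 so only probe quenching by compound is measured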
GRK2 CP2: human GRK2 inhibition confirmation, cherry pick 2. shares compounds with GRK2 aptamer HTS. bead-bound GRK2, FAM-aptamer displacement, flow cytometry. inhibition of aptamer binding, % at 10 µM. 360 tested, under 10 active;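 active means inhibition of aptamer binding above 40%, about triple the noise seen with nonglowing compounds, on plates passing quality control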;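 further: negative values mostly come from compounds that fluoresce themselves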
FAM quench SP: quenches fluorescent RNA aptamer, GRK2 hit artifact; carboxyfluorescein RNA aptamer beads, flow cytometry quenching; stronger effect = lower value; 360 tested, under 10 active; shares compounds with GRK2 aptamer HTS; AID 588494; fluorescence response vs DMSO, % at 10 µM;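 active means response vs DMSO under 50%, meaning signal dropped by over half, treated as fluorescence quencher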;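 further: labelled aptamer on streptavidin beads without GRK2 as a quench counter-screen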
TLR9-MyD88 conf: TLR9-MyD88 interaction inhibition, confirmation; 51% of 680 active; AID 540250; inhibition, % at 4.98 µM; CHO TLR9/MyD88 BLA complementation, CCF4 FRET ratio; shares compounds with TLR9-MyD88 inh;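 active means mean inhibition across three repeats above about 21% taken from the earlier screen, limit read from the data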;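 further: blue over green emission ratio reports constitutive TLR9 MyD88 association via BLA complementation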
BLA counter-1: counter-screen for TLR9-MyD88 inhibitors: non-selective beta-lactamase inhibitors | inhibition, % at 4.98 µM | CHO-BLA cells, CCF4 FRET ratio, BLA reporter | 7% of 680 active | shares compounds with TLR9-MyD88 inh;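 active means mean inhibition above a 50% cutoff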;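 further: counterscreen of TLR9-MyD88 hits on CMV-driven BLA in CHO-K1 cells; higher means less blue over green ratio so more BLA blockade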
TLR9 CHO cytotox: counter-screen for TLR9-MyD88 inhibitors: cytotoxicity in CHO cells. shares compounds with TLR9-MyD88 inh. luminescence. inhibition, % at 4.98 µM. 39% of 680 active. AID 588336; in the data active means inhibition above about 11%
NOD2-RIPK2 conf: NOD2-RIPK2 interaction inhibition confirmed; 70% of 1,200 active; inhibition, % at 4.98 µM; shares compounds with NOD2 RIPK2 PPI; CHO cells, NOD2-RIPK2 BLA complementation, CCF4 FRET; AID 624370;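 active means mean inhibition across replicates above a set limit taken from the earlier primary screen, cut at about 21% in these data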
BLA counter-2: hits BLA reporter in NOD2-RIPK2 inhibitor counterscreen. shares compounds with NOD2 RIPK2 PPI. CHO BLA reporter, CCF4 FRET ratio. inhibition, % at 4.98 µM. 57% of 1,200 active;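 active means mean inhibition above the low-control mean inhibition plus three low-control SD, cut at about 11% in these data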
Numbers stand for hits; – = inactive; · = not tested or not shown. The list is not random: actives were taken first. Their share in the collection is about 2.2%.

SMILES	TMEM16A inh	NOD2 RIPK2 PPI	TLR9-MyD88 inh	TLR4 MyD88 comp	GRK2 aptamer HTS	ANO1 activ	GRK2 inh confirm	Aptamer quench SP	others
CN1CCN(Cc2nc3ccccc3c(=O)[nH]2)CC1	–	–	–	–	–	–	·	·
CCOC(=O)[C@]12Cc3ccccc3[C@H]1N(C(C)C)C(=O)c1ccccc12	·	–	·	·	·	·	·	·
CC(C)CNc1c2c(nc3ccccc13)CCC2	–	–	–	·	–	–	·	·	GRK2 CP2=–;FAM quench SP=–
COc1cccc(C)c1NC1=NCCO1	·	–	–	·	·	·	·	·
CSCCC(c1nnnn1Cc1ccccc1)N1CCC2(CC1)C(=O)NCN2c1ccccc1 (stereo not given)	·	–	·	·	·	·	·	·
COC(=O)C1=C(c2c(C)noc2C)C[C@@H]2CC[C@H]1N2C(=O)NCCO	·	–	–	·	75	–	–	–
CC(CC(C)(C)N1CC1)=NNC(=O)Nc1cccc2ccccc12	·	–	–	·	·	–	·	·
CCOC(=O)C1CCN(/C=C2/C(=O)NC(=O)N(Cc3ccco3)C2=O)CC1	–	–	–	–	82	–	–	–
C[C@@H]1CN([C@@H](C)CO)C(=O)CCCn2nncc2CO[C@H]1CN(C)C(=O)Oc1ccccc1	·	–	–	·	·	·	·	·
COc1ccc2c(c1OC)CN1CCc3cc4c(cc3[C@H]1C2)OCO4	·	–	–	·	–	–	·	·
O=c1[nH]c(CN2CCNCC2)nc2ccccc12	–	–	–	–	–	–	·	·	GRK2 CP2=–;FAM quench SP=–
C1CN(P2(N3CC3)=NP(N3CC3)(N3CC3)=NP(N3CC3)(N3CC3)=N2)CCO1 (stereo not given)	·	–	–	·	·	·	·	·
COC(=O)N1Cc2ccccc2-n2nncc2C1	·	–	–	·	·	·	·	·
CSCCC(c1nnnn1-c1c(C)cccc1C)N1CCC2(CC1)C(=O)NCN2c1ccccc1 (stereo not given)	·	–	·	·	·	·	·	·
CC1(O)CCN2C(=O)CCc3cccc1c32 (stereo not given)	·	–	–	·	41	·	–	–
CCc1ccc(N2C(=O)NC(=O)/C(=C\c3cc(C)n(-c4cc(C(=O)O)cc(C(=O)O)c4)c3C)C2=O)cc1	–	–	–	·	58	–	–	–
CCNC(=O)[C@H]1O[C@@H](n2cnc3c(N)ncnc32)[C@H](O)[C@@H]1O	–	–	–	·	–	–	–	–
CC(C)C[C@H]1COc2cc(N3CCN(C)CC3)ccc2S(=O)(=O)N1	·	–	·	·	·	·	·	·
O=C1NCN(c2ccccc2)C12CCN(C(c1cccc3ccccc13)c1nnnn1C1CCCCC1)CC2 (stereo not given)	·	–	·	·	·	·	·	·
Cc1ccccc1OP(N)(=O)Oc1ccccc1C	–	–	–	–	52	–	–	–
Cc1cc(/C=C2\C(=O)NC(=O)N(Cc3ccccc3Cl)C2=O)c(C)n1-c1ccc(C(=O)O)cc1	–	–	–	–	77	–	–	–
CN(Cc1cccc(-c2ccncc2)c1)C(=O)Oc1ccccc1Cc1ccccc1	·	–	·	·	·	·	·	·
Cc1nc2c(=O)n(C)c(=O)nc-2n(C)n1	–	–	–	–	41	–	63	–	Aptamer quench 1=–
COc1ccc(-n2nnnc2C(CCSC)N2CCC3(CC2)C(=O)NCN3c2ccccc2)cc1 (stereo not given)	·	–	·	·	·	·	·	·
C[C@@]12CC[C@@H](c3cc4c(cc3C1)OCO4)N2c1ccccc1	·	–	·	·	·	·	·	·
SMILES	TMEM16A inh	NOD2 RIPK2 PPI	TLR9-MyD88 inh	TLR4 MyD88 comp	GRK2 aptamer HTS	ANO1 activ	GRK2 inh confirm	Aptamer quench SP	others
Cc1ccccc1-n1c(C)cc(/C=C2/C(=O)NC(=O)N(Cc3ccco3)C2=O)c1C	–	–	–	–	–	–	·	·
CNc1cc(Cl)c2nonc2c1[N+](=O)[O-]	·	93	80	52	·	–	·	·	TLR4-MyD88 conf=55;BLA inhibitor ct=44;TLR9-MyD88 conf=68;BLA counter-1=–;TLR9 CHO cytotox=100;NOD2-RIPK2 conf=102;BLA counter-2=60
CCC(c1nnnn1-c1ccc2c(c1)OCCO2)N1CCC2(CC1)C(=O)NCN2c1ccccc1 (stereo not given)	·	–	·	·	·	·	·	·
O=c1c2ccccc2nc(/C=C\c2ccccc2[N+](=O)[O-])n1-c1ccccc1O	–	–	–	·	45	–	–	–
COC1CC2C=C(C)C=CC=CC(=O)NC(c3ccccc3)CC=CCCC(O)CC(=O)C2=C1O (stereo not given)	·	66.7	·	·	·	·	·	·	NOD2-RIPK2 conf=101.9;BLA counter-2=79.1
CCOC(=O)c1c(/N=C/c2c(O)n(-c3ccccc3F)c(=S)[nH]c2=O)sc2c1CCCC2	–	–	–	–	54	–	–	–
COC(=O)C1=C(c2cccc(OCc3ccccc3)c2)C[C@@H]2CC[C@H]1N2C(=O)NCCc1ccc(F)cc1	·	–	–	·	98	–	–	–
C=Cc1cc(OC)c2c(c1)c(=O)oc1c2cc(OC)c2c(O)ccc(C3OC(C)C(O)C(C)(O)C3O)c21 (stereo not given)	·	–	–	·	·	–	·	·
